Each sequence was assayed against TNPO2 (assay: pooled miR-30 sensor sort-seq; sequence = guide strand). Details: shRNA.
Further: reference of the scale not given here.

Row | Sequence | sensor-assay potency score (higher = more potent)
1 | AATCTTATAAAACATGTCCCGA | -0.983
2 | TTGAAGAACTGCAGGAACTTGG | -0.371
3 | TTTGAGCAGCTGCAGGACCTGC | -1.11
4 | TTCTCTAGAATTGCTGACCCAG | -0.678
5 | TTTGAGTTTATCCTGCACGATG | -1.1
6 | AATGTTGTTGAGACACTCCTGT | 0.856
7 | TCATCTTCTGACTTGAGTCTGG | 0.0435
8 | TGAGTCTTTGAGCAGCTGCAGG | -1.5
9 | TTGTTCTTGAGGATGAGGCCAC | -0.289
10 | TTGTCTTCGTCCTTGAGCTCAT | 0.165

These sequences were tested against TOMM40L in the same assay as above. Details: shRNA.

Row | Sequence | sensor-assay potency score (higher = more potent)
11 | TGTGGTAGTAACTTGCATGGGC | 1.17
12 | TTACTATCCACCAAGCCTCTAA | -0.326
13 | TACCAAATCCAGCACATCCAGG | -1.16
14 | TACATCTTTGCATAGACGGTGC | 0.000587
15 | TTTGGAACCTCTGATAGTCTGT | 0.397
16 | TTTCTCTAATGTTCAGACCTGG | -0.359
17 | TAGACGGTGCAGCTCATCGAAG | -1.14
18 | TCTGATAGTCTGTCATACCAGA | -0.753
19 | TATACCATAGAACACATCCACC | -1.17
20 | TAAGAGGTAAAGAAGCTCCTTC | 0.51
21 | TTATACCATAGAACACATCCAC | -0.126
22 | TAGTCTGTCATACCAGAGCATG | -1.7

The sequences below were run against TOP1MT in the same assay as above. Details: shRNA.

Row | Sequence | sensor-assay potency score (higher = more potent)
23 | TTCTTCTCCAGGACACTCCTGG | 0.134
24 | TTGTAGGTCCGGAACACCTTGG | -0.571
25 | TTTGCCTGGATCTTCGTCTGGA | 0.141
26 | TTCTGAACGCTCTCGGTCCAAG | -1.34
27 | TTGTTCTCCTCCTTGTCCGTGG | -0.327
28 | TTTTTCTTGGTGACCATCTAAA | -1.15
29 | TCATTGAAGAAGTTCTTCCGGA | 0.332
30 | TGTAGGATAAGATCTTAGCTGC | 0.167
31 | TTGTTGTGTATTCATGATCTAA | -0.885
32 | TTGTCCACAAAGTATCTGTGGA | 0.0397
33 | TATTCATGATCTAACATCCTCC | 0.13
34 | TTTTGCTGTAGATCTTCTCCAC | 0.12

What follows are sequences tested against TP53I13 in the same assay as above. Details: shRNA.

Row | Sequence | sensor-assay potency score (higher = more potent)
35 | TGACTTGAACAGACACAGCCCC | -0.111
36 | TCGTGTGTAGGTCACTCTTGGT | -1.06
37 | TTGGCCTTCAAGCTCCCTGGGG | -0.75
38 | TTTCACAGTAGATCCATGCCTT | 0.393
39 | TTCAGCACAGCAGCCACTGTGT | -0.771

— the OligoGym collection
